Several values for one entry are separate records, joined by “and”; a condition that tells them apart may be missing. Identical values can stand only once. Hit rate of the full screen: of about 5,500 compounds, about 2,000 (36%) were called active. Another 18% or so got no clear call; they are omitted. Cut-off read from the data, not from the text of the source: active = normalized growth mostly below about 0.91 (no sharp cut-off); inconclusive = no clear call, values can overlap the other calls; inactive = mostly above about 0.92. This is one part of the list.
Assay: chemical genetic growth profiling, strain panel (AID 1159580);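 note: tested at 20 µM; growth read once vehicle control cultures reached saturation at 30 °C; 1 = growth at the plate median or of vehicle wells; lower values mean less growth of the strain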
Settings: S. cerevisiae deletion strains, growth OD

Measured: normalized growth

CCC1(C)CC(=O)NC1=O (stereo not given)
inactive: locus YAL013W, strain DEP1, stronger effect = lower value 1.01 and 1.05 | locus YAL021C, strain ccr4, stronger effect = lower value 0.987 | locus YAL026C, strain drs2, stronger effect = lower value 0.986 | locus YAL030W, strain snc1, stronger effect = lower value 0.954 | locus YAL040C, strain CLN3, stronger effect = lower value 0.994 | locus YBL061C, strain skt5, stronger effect = lower value 0.993 | locus YBR009C, strain hhf1, stronger effect = lower value 0.97 | locus YBR021W, strain FUR4, stronger effect = lower value 1.01 | locus YBR023C, strain chs3, stronger effect = lower value 0.958 | locus YBR171W, strain sec66, stronger effect = lower value 0.983 | locus YBR229C, strain ROT2, stronger effect = lower value 1.01 | locus YBR231C, strain swc5, stronger effect = lower value 0.991 | locus YBR279W, strain paf1, stronger effect = lower value 0.973 | locus YCL011C, strain gbp2, stronger effect = lower value 0.992 | locus YCL016C, strain dcc1, stronger effect = lower value 0.986 | locus YCL029C, strain bik1, stronger effect = lower value 1.02 | locus YCL061C, strain MRC1 (second series), stronger effect = lower value 1.01 | locus YCL069W, strain vba3, stronger effect = lower value 0.977 | locus YCR088W, strain abp1, stronger effect = lower value 0.974 | locus YDL005C, strain med2, stronger effect = lower value 0.974 | locus YDL035C, strain GPR1, stronger effect = lower value 0.999 | locus YDL040C, strain nat1, stronger effect = lower value 0.995 | locus YDL074C, strain BRE1, stronger effect = lower value 0.977 | locus YDL101C, strain DUN1, stronger effect = lower value 1.01 | locus YDL134C, strain PPH21, stronger effect = lower value 1.02 | locus YDL185W, strain tfp1, stronger effect = lower value 1.02 | locus YDL192W, strain arf1, stronger effect = lower value 1.02 | locus YDR001C, strain nth1, stronger effect = lower value 0.964 | locus YDR069C, strain doa4, stronger effect = lower value 0.991 | locus YDR101C, strain arx1, stronger effect = lower value 1.04 | locus YDR137W, strain rgp1, stronger effect = lower value 0.979 | locus YDR150W, strain NUM1, stronger effect = lower value 1.01 | locus YDR159W, strain sac3, stronger effect = lower value 0.986 | locus YDR162C, strain NBP2, stronger effect = lower value 1.02 | locus YDR195W, strain ref2 0.953 | locus YDR297W, strain sur2, stronger effect = lower value 0.981 | locus YDR318W, strain mcm21, stronger effect = lower value 1.01 | locus YDR334W, strain swr1, stronger effect = lower value 0.952 | locus YDR335W, strain msn5, stronger effect = lower value 0.969 | locus YDR363W, strain ESC2, stronger effect = lower value 1.02 | locus YDR388W, stronger effect = lower value 1.02 | locus YDR392W, strain spt3, stronger effect = lower value 0.962 | locus YDR502C, strain sam2, stronger effect = lower value 1.01 | locus YEL003W, strain gim4, stronger effect = lower value 0.978 | locus YEL037C, strain rad23, stronger effect = lower value 0.975 | locus YEL061C, strain CIN8 (second series), stronger effect = lower value 0.982 | locus YEL061C, strain CIN8, stronger effect = lower value 1.01 | locus YER002W, strain NOP16, stronger effect = lower value 1.01 | locus YER015W, strain faa2, stronger effect = lower value 0.96 | locus YER016W, strain bim1, stronger effect = lower value 0.981 | locus YER110C, stronger effect = lower value 1.02 | locus YER111C, strain swi4, stronger effect = lower value 0.983 | locus YER155C, strain BEM2 (second series), stronger effect = lower value 0.973 | locus YER155C, strain BEM2, stronger effect = lower value 0.999 | locus YER167W, strain BCK2, stronger effect = lower value 1.01 | locus YFR010W, strain ubp6, stronger effect = lower value 0.974 | locus YGL078C, strain dbp3, stronger effect = lower value 1.01 | locus YGL086W, strain mad1, stronger effect = lower value 1.01 | locus YGL167C, strain pmr1, stronger effect = lower value 0.982 | locus YGL173C, strain kem1, stronger effect = lower value 0.98 | locus YGL227W, strain vid30, stronger effect = lower value 0.985 | locus YGL240W, strain doc1, stronger effect = lower value 0.971 | locus YGL248W, strain PDE1, stronger effect = lower value 1 | locus YGL253W, strain hxk2, stronger effect = lower value 0.981 | locus YGR078C, strain PAC10, stronger effect = lower value 1 and 0.997 | locus YGR135W, strain pre9, stronger effect = lower value 1.02 | locus YGR229C, strain SMI1, stronger effect = lower value 1.01 and 1.03 | locus YGR252W, strain gcn5, stronger effect = lower value 0.98 | locus YHR013C, strain ard1, stronger effect = lower value 0.94 | locus YHR027C, strain rpn1, stronger effect = lower value 0.978 | locus YHR030C, strain SLT2, stronger effect = lower value 1.01 and 0.972 | locus YHR079C, strain IRE1 (second series), stronger effect = lower value 1.02 | locus YHR079C, strain IRE1, stronger effect = lower value 0.978 | locus YHR094C, strain hxt1, stronger effect = lower value 1.02 | locus YHR129C, strain ARP1, stronger effect = lower value 1 | locus YHR142W, strain chs7, stronger effect = lower value 0.967 | locus YHR200W, strain rpn10, stronger effect = lower value 1.02 | locus YIL066C, strain RNR3, stronger effect = lower value 1.01 | locus YIL073C, strain SPO22, stronger effect = lower value 1.06 | locus YIL125W, strain kgd1, stronger effect = lower value 1.01 | locus YIR030C, strain dcg1, stronger effect = lower value 1.02 | locus YJL092W, strain hpr5, stronger effect = lower value 0.974 | locus YJL095W, strain BCK1 (second series), stronger effect = lower value 0.982 | locus YJL095W, strain BCK1, stronger effect = lower value 0.989 and 0.973 | locus YJL115W, strain asf1, stronger effect = lower value 0.959 | locus YJL129C, strain trk1, stronger effect = lower value 0.943 | locus YJL134W, strain LCB3, stronger effect = lower value 1.01 | locus YJL154C, strain vps35, stronger effect = lower value 0.971 | locus YJL164C, strain tpk1, stronger effect = lower value 0.974 | locus YJL166W, strain qcr8, stronger effect = lower value 0.974 | locus YJL168C, strain set2, stronger effect = lower value 1.01 | locus YJL187C, strain SWE1 (second series), stronger effect = lower value 1.01 | locus YJL187C, strain SWE1, stronger effect = lower value 0.98 | locus YJR043C, strain POL32, stronger effect = lower value 1.02 | locus YJR066W, strain TOR1, stronger effect = lower value 0.95
